From PubChem BioAssay AID1745847 (National Center for Advancing Translational Sciences (NCATS), 2022) come the findings set out here.

Out of some 2,100 compounds screened, about 670 (32%) were called active. Not shown: some 50% with an inconclusive outcome. Some of the results follow. Unmarked numbers belong to inactive results. The call rests on the fitted dose curve; in most records, active means well fitted inhibition curve with a large enough effect; inconclusive means small, poorly fitted or top-dose-only effect; inactive means no such curve, though single readings can be large or run the other way.
On the % scale 0 is the no-effect control and ±100 the full control effect; potency means the concentration at half of the fitted maximal effect.

The experiment can be described thus: CMV-Luciferase Counterscreen for Inhibitors of ATXN expression. Further: nearly all actives have a fitted effect of over 55% in size. As to conditions: HEK-293 CMV-luciferase reporter, luminescence, 24 h; series mostly up to 57.5 µM; activity change, negative = inhibition: at the top concentration. The text has this:
PI: Daniel Scoles Ph.D. University of Utah School of Medicine, Salt Lake City, Utah MLPCN Grant: NS073009 Spinocerebellar ataxia type 2 (SCA2) is a multisystem neurodegenerative disease caused by a dominantly acting mutation leading to expansion of a polyQ domain in the ataxin-2 protein (ATXN2). SCA2 patients develop progressive ataxia and later lose function in other neuronal systems. Prominent parkinsonian signs develop in some patients. Like many neurodegenerative disorders, no symptomatic or disease-modifying treatments are known. The primary objective of the proposed research is to identify compounds inhibiting ATXN2 expression and to test them for efficacy in SCA2 mouse models. We have developed a cell-based assay paired with an in vivo mouse model using identical luciferase expression constructs. This approach takes advantage of an ATXN2-luciferase transgene, with the luciferase gene flanked by the upstream and downstream portions of the ATXN2 gene. Here we describe a 5-7 dose quantitative high thoroughput screen (qHTS) for compounds lowering ATXN2 expression. We screened the NIH Molecular Libraries Small Molecule Repository (MLSMR) and NCGC's mechanistically annotated (MIPE) and drug repurposing (NPC) collections of compounds for lowering expression of an ATXN2-luciferase reporter in HEK-293 cells. The assay is a multiplexed cell viability assay to ensure target reduction in the absence of cytotoxicity. Secondary qHTS assays included a CMV-luciferase reporter expressed in HEK-293 cells as well as a biochemical assay using recombinant luciferase to detect inhibitors of the reporter enzyme. Compounds that inhibit ATXN2 expression but is not cytotoxic were selected for confirmatory and secondary screens.
PROTOCOL TABLE (as described by Inglese J, Shamu CE and Guy RK. 2007) SEQUENCE No. (e.g., 1, 2, 3, etc.); PARAMETER (e.g., Cells, Incubation, Reagent, etc.); VALUE; DESCRIPTION. 1; Cells; 4 uL; white, solid bottom, 1536-well Greiner assay plate. 2; Incubation; 2 hr; 37 degree C in 5% humidified CO2. 3; Compounds; 23 nL; Kalypsis pintool (Wako USA) equipped with a 1536-well pin head. 4; Incubation; 24 hr; 37 degree C in 5% humidfified CO2. 5; Reagent; 1 uL; Gly-Phe-7-Amino-4-trifluoromethylcoumarin. 6; Incubation; 30 min; 37 degree C in 5% humidfified CO2. 7; Detection; Fluorescence; Viewlux plate reader (PerkinElmer). 8; Reagent; 3 uL; SteadyGlo luciferase solution (Promega). 9; Incubation; 5 min; room temperature. 10; Detection; Luminescence; ViewLux plate reader (PerkinElmer). NOTES (numbers refer to Sequence numbers above) 1. HEK-293 cells expressing CMV-luciferase reporter (designated as SC cells) were suspended in phenol-red free DMEM and dispensed in assay plates using a Multidrop Combi dispenser (Thermo Fisher Scientific). 2. Assay plates were incubated. Evaporation was prevented by covering assay plates with metal lids containing holes to allow gas diffusion. 3. Compounds were added in a dose response manner with the final concentrations of 57, 11.4, 2.28, 0.46, 0.091, 0.018, 0.0037 uM. Vehicle-only plates, with DMSO being pin-transferred to columns 5-48, were inserted uniformly at the beginning and the end of each library to monitor and record any shifts in assay performance. 5. 125 uM Gly-Phe-7-Amino-4-trifluoromethylcoumarin (MP Biomedicals) working concentration was used at a final concentration of 25 uM. 7. To assess cell viability; the assay plates were read using the ViewLux high-throughput CCD imager (PerkinElmer), wherein single end-point fluorescence measurement was acquired (excitation 405/10; emission 540/25 nm). 8. Detection reagent SteadyGlo Luciferase (Promega) was added to the assay plate. 10. Luminescence is then measured on the ViewLux imager equipped with a clear emission filter using a 2 sec exposure. […]
(The purpose of a counterscreen is to sort out artefacts and off-target activity.)
Consider `C[C@H]1CCC[C@H](O)CCCCCc2cc(O)cc(O)c2C(=O)O1`, for which the activity change, negative = inhibition is 13.6% [at 11.4 µM].
In the case of `CC[C@@]1(O)C(=O)OCc2c1cc1n(c2=O)Cc2cc3c(NC(=O)CN)cccc3nc2-1`, the Potency is 56.2 nM (active).
Same read-out and setting: the figure for `COc1cc2c(cc1OC)C1C(=O)c3ccc4c(c3OC1CO2)CC(C(C)C)O4` (stereo unspecified) is 794 nM (active); for `CC(=O)OC1(C)CC(C)C(=O)C(C(O)CC2CC(=O)NC(=O)C2)C1` (stereo unspecified) it is 126 nM (active).
With `O=C1NC2C(=CC(O)C(O)C2O)c2cc3c(cc21)OCO3` (stereo unspecified), the Potency was 251 nM (active).
Turning to `CC1OC(OC2C(O)CC(OC3C(O)CC(OC4CCC5(C)C(CCC6C5CCC5(C)C(C7=CC(=O)OC7)C(O)CC65O)C4)OC3C)OC2C)CC(O)C1O` (stereo unspecified), the “activity change, negative = inhibition” value is -15%.
On to `CC12CCC(O)CC1CCC1C2CCC2(C)C(C3=CC(=O)OC3)C(O)CC12O` (stereo unspecified), for which the “activity change, negative = inhibition” value is 42.2%.
On to `O=C(CSC1c2ccccc2-c2ccccc21)N/N=C/c1ccccc1O`, for which the Potency was 3160 nM (active).
In the case of `CCC(C)N1C(=O)/C(=C\c2cnc(N(C)C)nc2)C(=O)NC1=S` (stereo unspecified), the “activity change, negative = inhibition” value was -6.13%.
Same read-out and setting: the figure for `COc1ccc(N=Cc2c(O)n(-c3ccc(C)cc3)c(=O)[nH]c2=O)cc1` is -14.8%.
For the compound `CC(C)CCn1c(N)c(C(=O)NCc2cccs2)c2nc3ccccc3nc21`, the Potency is 14100 nM (active).
Consider `CCCCN=C[C@]12CCC(O)CC1(O)CCC1[C@@H]2CC[C@]2(C)[C@H](C3C=CC(=O)O3)CCC12O` (stereo partly specified), for which the “activity change, negative = inhibition” value was 12.4%.
As for `C[C@@H]1C[C@@H]([C@H](O)CC2CC(=O)NC(=O)C2)C(=O)[C@@H](C)C1`, the Potency was 2820 nM (active).
Turning to `Cc1c2ccncc2c(C)c2c1[nH]c1ccccc12`, the Potency was 5010 nM (active).
Turning to `C[C@H]1C[C@@H](C)C(=O)[C@@H]([C@H](O)CC2CC(=O)NC(=O)C2)C1`, the Potency was 282 nM (active).
Still for that read-out and setting: with `CC1CC(C)CC(C)C(O)C(C#N)=CC=CCC(C2CCCC2C(=O)O)OC(=O)CC(O)C(C)C1` (stereo unspecified) the figure was 316 nM (active).
For `CC(C)(C)n1nnnc1C(CCc1ccccc1)N1CCC(n2c(=O)[nH]c3ccccc32)CC1` (stereo unspecified), the Potency was 20000 nM (active).
Same read-out and setting: with `O=c1[nH]c2ccccc2n1C1CCN(C(CCc2ccccc2)c2nnnn2C2CCCC2)CC1` (stereo unspecified) the figure was 14100 nM (active).
In the case of `CCC1(OC(=O)CN)C(=O)OCc2c1cc1n(c2=O)Cc2cc3ccccc3nc2-1` (stereo unspecified), the activity change, negative = inhibition is -43.6% [at 11.4 µM].
For `COC1C(O)C(C)OC(OC2C(Oc3cccc4c(O)c5c(=O)oc6ccc(C)c7c(=O)oc(c34)c5c67)OC(C)C(O)C2O)C1O` (stereo unspecified), the activity change, negative = inhibition was -15.7% [at 11.4 µM].
`CNC(=O)Nc1ccc(C(=O)N/N=C\C23CC[C@@H](O)CC2(O)CC[C@@H]2[C@@H]3CCC3(C)C(C4=CC(=O)OC4)CCC23O)cc1` (stereo partly specified): the “activity change, negative = inhibition” value was -18.2%.
`C[C@]12CC[C@H](O)C[C@H]1CC[C@@H]1[C@@H]2CC[C@]2(C)[C@@H](C3=CC(=O)OC3)CC[C@]12O`: the “activity change, negative = inhibition” value is 6.94%.
The same measure, in the same setting: with `CCn1c(O)c(/C=N/NC(=O)c2ccccc2)c(=O)n(CC)c1=S` the figure was -28.6%.
For the compound `C1=NCCc2c1[nH]c1ccccc21`, the activity change, negative = inhibition was 110% [at 11.4 µM].
In the case of `CC(=O)O[C@H]1[C@H]2O[C@]23[C@@H]2CC[C@]4(O)C[C@@H](O)CC[C@]4(C)C2CC[C@]3(C)[C@H]1c1ccc(=O)oc1` (stereo partly specified), the activity change, negative = inhibition was -18.3% [at 11.4 µM].
`COc1ccc(CCNCc2ccc(F)cc2)cc1OC`: the activity change, negative = inhibition is -5.47% [at 11.4 µM].
As to `O=[N+]([O-])c1ccc(C(c2ccc([N+](=O)[O-])cc2)c2ccc([N+](=O)[O-])cc2)cc1`, the Potency was 17800 nM (active).
For `CCC(C)OC(=O)c1c(N)n(Cc2cccs2)c2nc3ccccc3nc12` (stereo unspecified), the Potency was 17800 nM (active).
As for `CCC(C)(O)C(=O)OC1C(=O)OC2CC3C(C)=CC(=O)C(O)C3(C)C3C4(O)OCC23C1C(C)C4O` (stereo unspecified), the Potency is 316 nM (active).
As for `CCC1CN2CCc3cc(OC)c(OC)cc3C2CC1CC1NCCc2c1[nH]c1ccc(O)cc21` (stereo unspecified), the Potency is 89.1 nM (active).
Regarding `Cc1ccc(N2C(=O)NC(=O)/C(=C/C=C/c3ccco3)C2=O)cc1`, the activity change, negative = inhibition is 82.1% [at 11.4 µM].
